Experimental data: PubChem BioAssay AID1259240 (Keith Lab, Institute of Cancer Science, University of …, 2017)
Values without a mark were called inactive. Active and inactive are the calls of the source. No stated cut-off is given here; in the data, active means fold change mostly below about -2 (no sharp cut-off); inactive means mostly above about -1.8.

Test: modulation of TERT promoter-driven luciferase – cell-based, luciferase reporter, human, primary screen (AID 1259240)
Settings: A2780 TERT promoter luciferase reporter, 16 h; at 20 µM, fold versus average of vehicle-only wells

Structure (SMILES) | fold change
O=C(NCCc1c[nH]c2ccccc12)c1ccc(NC2=NC3CS(=O)(=O)CC3S2)cc1 (stereo not given) | -1.35
CCc1ccc(CNc2ccc3c(c2)ncn3C(C)C)cc1 | -2.78 (active)
CN(C)c1nc(C(N)=O)nc(N2CCOCC2)n1 | 1.62
COc1ccc(C2=NN3C(C2)c2cc(Cl)ccc2OC3c2cccnc2)cc1 (stereo not given) | 1.37
COCCNC(=O)Cn1cc(/C=C2/C(=O)N(C)c3ccccc32)c2cc(Br)ccc21 | -1.01
CC1=CSC2=NC(=O)/C(=C\c3coc4ccccc4c3=O)C(=N)N12 | -1.1
C=CCn1c(NCCN(CC)CC)nc2c1c(=O)[nH]c(=O)n2C | 1.22
O=C(CSc1nc(-c2cccs2)cc(C(F)(F)F)n1)NCc1cccnc1 | -2.7 (active)
CC(NC(=O)c1cnn2c(C(F)F)cc(-c3ccccc3)nc12)c1ccccc1 (stereo not given) | -1.39
O=C(O)CCN1C(=O)c2ccccc2S1(=O)=O | -1.2
Cc1ccn2c(NC(=O)CC(C)C)c(-c3ccc(F)cc3)nc2c1 | -2.38 (active)
CCN1C(=O)C(O)(CC(=O)c2ccc(Br)s2)c2ccccc21 (stereo not given) | -1.03
O=C(O)CN1C(=O)/C(=C/c2ccc(SCc3ccco3)o2)SC1=S | -1.49
Cc1cccc2sc(NC(=O)c3ccc(CNc4c(NC5CCCC5)c(=O)c4=O)cc3)nc12 | -1.04
CCOC(=O)c1c(NC(=O)CSc2ncccn2)sc(C(C)=O)c1C | -1.02
Cc1ccc(NC(=O)Nc2ccc3c(c2)N(C)C(=O)CS3)c(C)c1 | -1.06
c1cc2nncn2nc1NCCCN1CCOCC1 | -1.08
Cc1cccc(CNc2nc(N)n(-c3ccccc3)n2)c1 | 1.27
Cc1cc(C)c2c(=O)n(CC(=O)N3CCOCC3)sc2n1 | 1.35
Clc1ccc(CNc2ccc3nncn3n2)cc1 | -1.3
COc1nc(NC(C)(C)C)nc(Oc2ccc(=O)[nH]n2)n1 | 2 (active)
O=C1SC(Nc2ccccc2F)C(=O)N1c1ccccc1 (stereo not given) | 1.65
Cc1cc(Oc2ccccc2)nc(SCC(N)=O)n1 | 1.5
COc1ccccc1-c1nc(-c2ccccn2)no1 | -2.84 (active)
CCCn1c(NCc2cccs2)nc2ccccc21 | 1.22
